# Assay results as given in PubChem BioAssay (Tox21).
# Records with an inconclusive call do not appear. A call without a number means that no potency is given here. Values without a mark were called inactive. Activity calls are given as the source filed them. Calls follow the shape of the dose curve; as a rule, active = well fitted cell-killing curve with a large enough effect in the repeat runs; inconclusive = weak or mixed curves, or effect the other way; inactive = flat fitted curve, though single readings scatter.
# Assays:
# [1] = cAMP Responsive Elements (CRE) small molecule antagonists, cell-based qHTS assay: qHTS cell viability counter screen (AID 2060913); settings: CRE-bla HEK293T viability, CellTiter-Glo luminescence, 5 h; series mostly up to 92.4 µM; also: nearly all actives have a fitted effect of over 40% in size
# In short: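 Cytotoxicity read in the same wells as the CRE-bla HEK293T antagonist assay: after 3 h compound with 0.25 uM NKH477 final and 2 h beta-lactamase substrate, CellTiter-Glo luminescence measured.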
# [2] = cAMP Responsive Elements (CRE) small molecule agonists, cell-based qHTS assay: qHTS cell viability counter screen (AID 2060914); settings: CRE-bla HEK293T viability, CellTiter-Glo luminescence, 5 h; series mostly up to 92.4 µM;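 also: viability read after 3 h of compound exposure; nearly all actives have a fitted effect of over 50% in size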
# In short: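 HEK 293T CRE-bla; DMEM + 10% dialyzed FBS, 25 mM HEPES; 18 h pre-incubation; compound 3 h, 37 °C/5% CO2; CellTiter-Glo added after reporter read; luminescence after 30 min RT.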
SMILES,Potency [1],Potency [2],"viability change, negative = cytotoxic [1]","activity change, negative = cytotoxicity [2]"
CCN(CC)CCOC(=O)C(C)(c1ccccc1)c1ccccc1,inactive,inactive,,
COc1ccc(C=O)cc1OC,inactive,inactive,,
O=[N+]([O-])c1cccc2cccnc12,inactive,inactive,,
C(=NC1CCCCC1)=NC1CCCCC1,inactive,inactive,,
O=c1nc(O)n(Cl)c(=O)n1Cl,inactive,inactive,,
C1CS1,inactive,inactive,,
C=CCOC(=O)C(C)(C)OC(=O)c1cc(-n2c(=O)cc(C(F)(F)F)n(C)c2=O)ccc1Cl,inactive,inactive,,
CC[C@@H](CO)NC(=O)[C@@H]1C=C2c3cccc4c3c(cn4C)C[C@H]2N(C)C1,inactive,inactive,,
CCOP(=S)(OCC)SCCSCC,inactive,inactive,,
O=[N+]([O-])c1ccc2c3c(cccc13)CC2,inactive,inactive,,
C/C(=C\c1ccccc1)[N+](=O)[O-],inactive,inactive,,
c1coc(-c2nc3ccccc3[nH]2)c1,inactive,inactive,,
COP(=O)(OC)Oc1ccc([N+](=O)[O-])cc1,inactive,inactive,,
Oc1c(Cl)c(Cl)c(Cl)c(Cl)c1Cl,inactive,inactive,,
CC(C)(C#N)N=NC(C)(C)C#N,inactive,inactive,,
Clc1cccc(Cl)c1,inactive,inactive,,
CC1(C)CON(Cc2ccccc2Cl)C1=O,inactive,inactive,,
COP(=O)(OC)C(O)C(Cl)(Cl)Cl (configuration not stated),inactive,inactive,,
COc1ccc(Cc2nccc3cc(OC)c(OC)cc23)cc1OC,inactive,inactive,,

SMILES,Potency [1],Potency [2],"viability change, negative = cytotoxic [1]","activity change, negative = cytotoxicity [2]"
CCOP(=O)(CN(CCO)CCO)OCC,inactive,inactive,,
CC(C)CCON=O,inactive,inactive,,
CN/C(=N\[N+](=O)[O-])NCC1CCOC1 (configuration not stated),inactive,inactive,,
COCCl,inactive,inactive,,
CC(NC(C)(C)C)C(=O)c1cccc(Cl)c1 (configuration not stated),inactive,inactive,,
CC(=O)CC(c1ccc(Cl)cc1)c1c(O)c2ccccc2oc1=O (configuration not stated),inactive,inactive,,
CCCCCCCCCCCC#N,inactive,inactive,,
CCOP(=S)(OCC)SCSc1ccc(Cl)cc1,inactive,inactive,,
Nc1cccc(Cl)c1,inactive,inactive,,
CC(=[OH+])/C=C(/C)[O-].CC(=[OH+])/C=C(\C)[O-].CC(=[OH+])/C=C(\C)[O-].[Al],inactive,inactive,,
CCC[CH2][Sn]([CH2]CCC)([O]C(C)=O)[O]C(C)=O,inactive,inactive,,
CCOc1nc(C(Cl)(Cl)Cl)ns1,inactive,inactive,,
Nc1ncc([N+](=O)[O-])s1,inactive,inactive,,
Cc1ncsc1CCCl,inactive,inactive,,
CC(=O)[O-].CC(=O)[O-].CC(=O)[O-].[Sb+3],,,0.272% [at 3.27 µM],-8.91% [at 3.27 µM]
CCC(C)(C)c1ccc(O)cc1,inactive,inactive,,
CCC(COC(=O)c1cc(OC)c(OC)c(OC)c1)(c1ccccc1)N(C)C (configuration not stated),inactive,inactive,,
Oc1ccc(Cl)c(Cl)c1,inactive,inactive,,
Nc1ccc(N)cc1,inactive,inactive,,

SMILES,Potency [1],Potency [2],"viability change, negative = cytotoxic [1]","activity change, negative = cytotoxicity [2]"
CCSCc1ccccc1OC(=O)NC,inactive,inactive,,
ClC1=C(Cl)C2(Cl)C(CBr)CC1(Cl)C2(Cl)Cl (configuration not stated),inactive,inactive,,
CCO/N=C(\CC)C1=C(O)CC(c2c(C)cc(C)cc2C)CC1=O (configuration not stated),inactive,inactive,,
CCOC1Oc2ccc(OS(C)(=O)=O)cc2C1(C)C (configuration not stated),inactive,inactive,,
O=S(=O)(O)OOS(=O)(=O)O,inactive,inactive,,
O=C(CCN1CC1)OCC(CO)(COC(=O)CCN1CC1)COC(=O)CCN1CC1,inactive,inactive,,
CS(=O)(=O)NC(=O)c1cc(Oc2ccc(C(F)(F)F)cc2Cl)ccc1[N+](=O)[O-],inactive,inactive,,
Cc1cccc(N=Nc2ccc(N(C)C)cc2)c1,inactive,inactive,,
ClC(Cl)=C(Cl)Cl,inactive,inactive,,
COC(=O)c1sccc1S(=O)(=O)NC(=O)Nc1nc(C)nc(OC)n1,inactive,inactive,,
CCCCN(CC)C(=O)SCCC,inactive,inactive,,
CCOC(=O)c1ccccc1C(=O)OCC,inactive,inactive,,
CCC1(CC)C(=O)C=CNC1=O,inactive,inactive,,
C=CCCl,inactive,inactive,,
COc1cc(C[C@@H](C)N)c(OC)cc1Br,inactive,inactive,,
COc1cc(CC(C)N)cc2c1OCO2 (configuration not stated),inactive,inactive,,
[N-]=[N+]=[N-],inactive,inactive,,
C=CCC1([C@H](C)CCC)C(=O)NC(=O)NC1=O,inactive,inactive,,
